Screening data (PubChem BioAssay)
NOD2-RIPK2 inh: NOD2-RIPK2 protein interaction inhibition; inhibition, % at 4.98 µM; 360,000 compounds, 0.38% hits; CHO BLA complementation NOD2-RIPK2, CCF4 ratio; AID 624267; in the data active = inhibition above about 21%;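 also: 0% = vehicle only and 100% = reference blocker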
Target sequence (O43353 whole entry, looked up): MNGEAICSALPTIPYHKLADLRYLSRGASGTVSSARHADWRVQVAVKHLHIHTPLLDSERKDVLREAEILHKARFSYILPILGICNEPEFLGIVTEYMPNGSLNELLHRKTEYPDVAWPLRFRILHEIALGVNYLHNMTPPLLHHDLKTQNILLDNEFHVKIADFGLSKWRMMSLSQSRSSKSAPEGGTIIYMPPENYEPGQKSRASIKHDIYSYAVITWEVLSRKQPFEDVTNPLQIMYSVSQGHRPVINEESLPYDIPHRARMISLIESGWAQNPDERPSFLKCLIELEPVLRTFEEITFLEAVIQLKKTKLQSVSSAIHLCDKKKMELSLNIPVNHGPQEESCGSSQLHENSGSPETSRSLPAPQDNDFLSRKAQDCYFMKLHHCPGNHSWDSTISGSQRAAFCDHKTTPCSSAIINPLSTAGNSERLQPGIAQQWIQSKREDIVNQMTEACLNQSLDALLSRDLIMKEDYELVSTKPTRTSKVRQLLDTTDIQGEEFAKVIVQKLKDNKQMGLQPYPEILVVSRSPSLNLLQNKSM
TLR9-MyD88 inh: inhibitors of human TLR9-MyD88 binding. AID 504734. inhibition, % at 4.98 µM. CHO BLA complementation TLR9-MyD88, CCF4 FRET ratio. 340,000 compounds, 0.21% hits;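 active = inhibition above the mean over all tested compounds plus 3 SD, cut at about 21% in these data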;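 also: 0% = DMSO only wells and 100% = clavulanate BLA inhibitor control wells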
ABHD5-PLIN5 inh: inhibitors of human ABHD5-perilipin-5 interaction. inhibition, % at 4 µM. AID 602281. 360,000 compounds, 0.78% hits. Split G. princeps luciferase complementation, luminescence, 4 h. Q00G26+Q8WTS1;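 active = inhibition above the mean inhibition across every tested compound plus 3 SD, cut at about 22% in these data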;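 also: 0% = DMSO only wells and the 100% control is not disclosed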
Exocytosis inh: lytic granule exocytosis inhibition; AID 651702; 360,000 compounds, 0.66% hits; TALL-104 LAMP-1 surface exposure, flow cytometry; cells stimulated with thapsigargin and PMA; inhibition, % at 10 µM;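 active = inhibition above about 55%, limit read from the data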
TLR4-MyD88 BLA: inhibitors of human TLR4-MyD88 binding; 200,000 compounds, 0.18% hits; O00206+Q99836; inhibition, % at 8.4 µM; HeLa CL3-4 TLR4/MyD88 BLA complementation, FRET ratio; in the data active = inhibition above about 25%;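 also: 0% = vehicle and 100% = reference inhibitor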
Beta2AR agonist: human beta-2 adrenergic receptor agonism by FAP; P07550; Am2.2-beta2AR cells, FAP receptor internalization, flow cytometry; response, % (no concentration beside the values); 340,000 compounds, 0.43% hits; AID 504454;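 active = response above a set limit, near 3 SD of response in nonfluorescent compounds, cut at about 42% in these data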
B2AR ag CP1: activates human beta-2 adrenergic receptor; 1,100 compounds, 25% hits; percent response (surface receptor), % at 10 µM; shares compounds with Beta2AR agonist; Am2.2-beta2AR cells, FAP surface receptor, flow cytometry; active compounds read low; AID 540358;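 active = surface receptor percent response at or below 58%, roughly 3 SD from nonfluorescent compounds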
B2AR FAP counter: counter-screen for beta-2AR agonists: fluorescence in Am2.2 cells. shares compounds with Beta2AR agonist. FAP fluorogen flow cytometry, fluorescence counterscreen; active compounds read low. calls only at 10 µM. 1,100 tested, under 10 active. AID 588765;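 active = percent response below a set limit in fluorescence channel 1 and below 50% in channel 8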
TLR9-MyD88 cf: TLR9-MyD88 interaction inhibition, confirmation; CHO TLR9/MyD88 BLA complementation, CCF4 FRET ratio; inhibition, % at 4.98 µM; AID 540250; 680 compounds, 51% hits; shares compounds with TLR9-MyD88 inh;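 active = mean inhibition across three repeats above about 21% taken from the earlier screen, limit read from the data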;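 also: blue over green emission ratio reports constitutive TLR9 MyD88 association via BLA complementation; 0% = DMSO vehicle wells and 100% = clavulanate BLA inhibitor wells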
BLA counter-1: beta-lactamase reporter inhibition, counter-screen artifact; shares compounds with TLR9-MyD88 inh; AID 540251; CHO-BLA cells, CCF4 FRET ratio, BLA reporter; 680 compounds, 7% hits; inhibition, % at 4.98 µM;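 active = mean inhibition above a 50% cutoff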;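 also: counterscreen of TLR9-MyD88 hits on CMV-driven BLA in CHO-K1 cells; 0% = DMSO alone and 100% = clavulanate blocking BLA; higher means less blue over green ratio so more BLA blockade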
TLR9 CHO cytotox: CHO cell toxicity counter-screen for TLR9-MyD88 inhibitors. 680 compounds, 39% hits. shares compounds with TLR9-MyD88 inh. TLR9-MyD88 CHO cells cytotoxicity, luminescence. AID 588336. inhibition, % at 4.98 µM; in the data active = inhibition above about 11%
ABHD5-PLIN5 conf: ABHD5-PLIN5 interaction inhibition, confirmed; shares compounds with ABHD5-PLIN5 inh; biochemical ABHD5-PLIN5 interaction, luminescence; inhibition, % at 4 µM; 2,200 compounds, 67% hits; in the data active = inhibition above about 23%;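 also: 0% = DMSO vehicle wells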
HNF4 split-luc: HNF4 split-luciferase signal hit, counter-screen. AID 651674. HNF4 dimerization, luminescence, biochemical. shares compounds with ABHD5-PLIN5 inh. 2,200 compounds, 77% hits. inhibition, % at 4 µM;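 active = mean inhibition across replicate wells exceeding the computed hit threshold, cut at about 13% in these data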;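 also: light from luciferase halves that rejoin when HNF4 fusion proteins dimerize; 0% = DMSO only wells and the 100% control is not given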
NOD2 RIPK2 conf: NOD2-RIPK2 interaction inhibition confirmed; 1,200 compounds, 70% hits; shares compounds with NOD2-RIPK2 inh; inhibition, % at 4.98 µM; CHO cells, NOD2-RIPK2 BLA complementation, CCF4 FRET;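 active = mean inhibition across replicates above a set limit taken from the earlier primary screen, cut at about 21% in these data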;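 also: 0% = DMSO-only wells and the high end = clavulanate BLA-blocked wells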
BLA counter-2: NOD2-RIPK2 counterscreen BLA reporter activity. shares compounds with NOD2-RIPK2 inh. CHO BLA reporter, CCF4 FRET ratio. inhibition, % at 4.98 µM. 1,200 compounds, 57% hits;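 active = mean inhibition above the low-control mean inhibition plus three low-control SD, cut at about 11% in these data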;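 also: 0% = DMSO only wells and 100% = clavulanate high control wells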
Exocytosis CP01: lytic granule exocytosis inhibition; TALL-104 cells, LAMP-1 externalization, flow cytometry; stimulated with PMA plus thapsigargin; 1,500 compounds, 11% hits; shares compounds with Exocytosis inh; AID 651954; inhibition, % at 10 µM; in the data active = inhibition above about 60%;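 also: 0% = stimulated vehicle wells and 100% = unstimulated wells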
Starred values were filed as active, the others as inactive; i = inactive; x = not tested or not shown; + = active, no number. Rows were chosen to be rich in hits. Some 2% of all compounds tested hit in one or more screens of this group.

SMILES	NOD2-RIPK2 inh	TLR9-MyD88 inh	ABHD5-PLIN5 inh	Exocytosis inh	TLR4-MyD88 BLA	Beta2AR agonist	others
Cc1ccccc1-n1c(/C=C/c2ccccn2)nc2ccccc2c1=O	-9.4	9.0	12.7	-22.8	x	7.0
COC(=O)[C@@H]1N=C(c2ccc(OC)cc2)O[C@]12C(=O)N(C)c1cccc(Cl)c12	-4.1	x	3.1	-6.0	x	x
CN1C2CCC1/C(=C/c1ccccn1)C(=O)/C2=C\c1ccccn1	30.1*	23.9*	97.9*	64.5*	-2.4	32.2	TLR9-MyD88 cf=18.4;BLA counter-1=7.1;TLR9 CHO cytotox=99.4*;ABHD5-PLIN5 conf=104.0*;HNF4 split-luc=108.9*;NOD2 RIPK2 conf=41.5*;BLA counter-2=9.7
CCOC(=O)[C@]12Cc3cc(OC)ccc3[C@H]1N(C(C)C)C(=O)c1cc(OC)ccc12	-4.6	x	18.6	36.3	x	x
NCCc1ccc(OCc2ccccc2)c(OCc2ccccc2)c1	9.7	-4.2	27.7*	-4.2	x	43.4*	B2AR ag CP1=99.7;B2AR FAP counter=i;ABHD5-PLIN5 conf=13.7;HNF4 split-luc=7.3
C=C1C(=O)OC2CCN3CC=C(COC(=O)C(C)(O)C4(CO4)C1C)C23 (centres undefined)	-2.1	x	-0.2	-0.7	x	x
COc1ccc(C[C@H]2NC[C@H](O)[C@H]2OC(C)=O)cc1	26.1*	15.1	-1.1	-4.4	x	94.2*	B2AR ag CP1=27.9*;B2AR FAP counter=+;NOD2 RIPK2 conf=29.1*;BLA counter-2=1.2
CN(C(=O)Cc1ccc(Cl)c(Cl)c1)C(CN1CCCC1)c1cccc(OCC(=O)O)c1 (centres undefined)	2.8	23.3*	-1.7	-0.9	x	-5.0	TLR9-MyD88 cf=-2.2;BLA counter-1=-5.8;TLR9 CHO cytotox=2.3
COc1c(O)cc2c(c1OC)-c1ccc(SC)c(=O)cc1C(NC(C)=O)CC2 (centres undefined)	3.8	-9.1	-4.0	7.1	x	28.5
CC(Cc1ccc(O)cc1)NCC(O)c1ccc(O)c(O)c1 (centres undefined)	11.9	-8.4	-4.2	65.7*	x	x	B2AR ag CP1=9.6*;B2AR FAP counter=i;Exocytosis CP01=-2.1
Cc1cccc(C)c1-n1nnnc1C(C1CC1)N1CCC2(CC1)C(=O)NCN2c1ccccc1 (centres undefined)	8.0	x	1.4	8.8	x	x
Nc1ccc2ccc3cccc[n+]3c2c1	23.5*	25.7*	-0.5	21.0	x	-5.3	TLR9-MyD88 cf=9.2;BLA counter-1=10.7;TLR9 CHO cytotox=-1.6;NOD2 RIPK2 conf=31.5*;BLA counter-2=35.7*
CC1C(=O)CC2(C(C)C)CC12 (centres undefined)	-10.4	x	2.5	-3.8	x	x
